For assay [1], the target named is Retinoic acid receptor RXR-alpha (Homo sapiens) (UniProt P19793). Kind of assay: ATG_RXRa_TRANS: Attagene TRANS-FACTORIAL HepG2 Assay for human Retinoid X Receptor alpha (RXRa) (AID 2283012; active = hit-call score of the fitted dose curve at least 0.9, where 1 is the maximum). An outline of the steps: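 Measures exogenous chimeric NR-GAL4 activity in transfected HepG2 liver cells after 24 h of dosing. Induced reporter mRNA was detected by RT-PCR with capillary electrophoresis, and gain of signal was analysed against DMSO.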

Assay [2] concerns the target human Vitamin D Receptor (VDR), VDR (gene 7421) (UniProt P11473). As to the kind of experiment: ATG_VDR_TRANS: Attagene TRANS-FACTORIAL HepG2 Assay for human Vitamin D Receptor (VDR) (AID 2283022; active = hit-call score of the fitted dose curve at least 0.9, where 1 is the maximum). Put shortly:
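Steps: transfect HepG2 with GAL4-UAS-driven reporter constructs; dose compounds 24 h; isolate RNA, reverse-transcribe, PCR-amplify with 6-FAM-labelled primer extension and HpaI digestion; quantify fragments by capillary electrophoresis relative to DMSO.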

The target in assay [3] is human Thyroid Receptor alpha (THRa1), THRA (gene 7067) (UniProt P10827). Kind of assay: ATG_THRa1_TRANS: Attagene TRANS-FACTORIAL HepG2 Assay for human Thyroid Receptor alpha (THRa1) (AID 2283014; active = hit-call score of the fitted dose curve at least 0.9, where 1 is the maximum). An outline of the steps:
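Reporter transcript induction, read by capillary electrophoresis of 6-FAM-labelled RT-PCR products, reflects activity of a transfected THRa1-Gal4 fusion in HepG2 liver cells. Cells were dosed for 24 h; activity was fitted in the positive direction against DMSO.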

Read-out in assay [4]: E-selectin (Homo sapiens) (UniProt P16581)
As to the kind of experiment: BSK_3C_Eselectin: BioMAP Diversity Plus: 3C Assay for Eselectin Biomarker Activity (AID 2283015). The note with it: primary human endothelial cells (HUVEC); actives raise or lower the signal. Put shortly: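 ELISA read-out of E-selectin on endothelial monolayers after 24 h chemical treatment. Human umbilical vein primary cells served as the system, with DMSO defining baseline activity for bidirectional fitting.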

Read-out in assay [5]: Interleukin-1 alpha (IL1a), IL1A (gene 3552)
As to the kind of experiment: BSK_BE3C_IL1a: BioMAP Diversity Plus: BE3C Assay for Interleukin-1 alpha (IL1a) Biomarker Activity (AID 2283016). The note with it: primary human bronchial epithelial cells; actives raise or lower the signal. Put shortly:
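Signal from IL-1a ELISA, taken 24 h after chemical dosing of human bronchial epithelial cells, is compared with DMSO as baseline using bidirectional curve fitting.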

Read-out in assay [6]: Monocyte Chemoattractant Protein-1 (MCP1), CCL2 (gene 6347)
Kind of assay: BSK_3C_MCP1: BioMAP Diversity Plus: 3C Assay for Monocyte Chemoattractant Protein-1 (MCP1) Biomarker Activity (AID 2283017). The note with it: primary human endothelial cells (HUVEC); actives raise or lower the signal. An outline of the steps: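 ELISA read-out of MCP-1 from human umbilical vein endothelial cell cultures harvested 24 h post-dosing. Gain or loss of signal was fitted relative to DMSO.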

Read-out in assay [7]: Monocyte Chemoattractant Protein-1 (MCP1), CCL2 (gene 6347)
Kind of assay: BSK_4H_MCP1: BioMAP Diversity Plus: 4H Assay for Monocyte Chemoattractant Protein-1 (MCP1) Biomarker Activity (AID 2283018). The note with it: primary human endothelial cells (HUVEC); actives raise or lower the signal. Put shortly:
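Endothelial cells from umbilical vein were treated with test chemical, then after 24 h MCP-1 levels were quantified by ELISA; endpoint values came from bidirectional fitting with DMSO as baseline of activity.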

Read-out in assay [8]: Human Leukocyte Antigen - DR isotype (HLADR), HLA-DRA (gene 3122)
As to the kind of experiment: BSK_3C_HLADR: BioMAP Diversity Plus: 3C Assay for Human Leukocyte Antigen - DR isotype (HLADR) Biomarker Activity (AID 2283019). Particulars: primary human endothelial cells (HUVEC); actives raise or lower the signal. An outline of the steps: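 ELISA readout of surface HLA-DR on human umbilical vein endothelium, taken 24 h after chemical treatment. Gain- and loss-of-signal were both fitted relative to DMSO.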

Read-out in assay [9]: Interleukin-8 (IL8), CXCL8 (gene 3576)
As to the kind of experiment: BSK_3C_IL8: BioMAP Diversity Plus: 3C Assay for Interleukin-8 (IL8) Biomarker Activity (AID 2283020). Particulars: primary human endothelial cells (HUVEC); actives raise or lower the signal. An outline of the steps: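 Endothelial primary cells of human umbilical vein origin are dosed with chemical; after 24 h the IL-8 biomarker is measured by ELISA, and concentration–response is fitted in both directions versus DMSO.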

Read-out in assay [10]: Monokine induced gamma interferon (MIG), CXCL9 (gene 4283)
As to the kind of experiment: BSK_3C_MIG: BioMAP Diversity Plus: 3C Assay for Monokine induced gamma interferon (MIG) Biomarker Activity (AID 2283021).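 As to AC50: MIG protein level measured by immunoassay in the treated endothelial cultures.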 The note with it: primary human endothelial cells (HUVEC); actives raise or lower the signal. An outline of the steps: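 Endothelial primary cells (human umbilical vein) are dosed with test chemical in the 3C system. MIG levels are measured by ELISA at 24 h and fitted in both directions relative to DMSO.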

Assay [11] in a line: BSK_3C_SRB: Viability Assessment in the BioMAP Diversity Plus: 3C Assay (AID 2283023).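 Also: fitted both ways against DMSO so a hit may be signal rise or drop.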 The note with it: primary human endothelial cells (HUVEC). An outline of the steps:
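Absorbance at 560 nm of sulforhodamine B-stained (0.1%) total protein served as a cytotoxicity readout in human umbilical vein endothelial cells, 24 h after chemical treatment. Signal was fitted bidirectionally relative to DMSO.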

Read-out in assay [12]: Matrix Metallopeptidase 1 (MMP1), MMP1 (gene 4312)
Kind of assay: BSK_BE3C_MMP1: BioMAP Diversity Plus: BE3C Assay for Matrix Metallopeptidase 1 (MMP1) Biomarker Activity (AID 2283024). The note with it: primary human bronchial epithelial cells; actives raise or lower the signal. An outline of the steps: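 MMP1 signal, measured by ELISA after a 24 h chemical exposure of human primary bronchial epithelial cells, is analysed with bidirectional fitting using DMSO as negative control.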

Assay [13] can be described thus: BSK_3C_Vis: BioMAP Diversity Plus: 3C Assay for Morphology Visualization (AID 2283025).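 Also: fitted both ways so gain or loss versus DMSO counts.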 The note with it: primary human endothelial cells (HUVEC). An outline of the steps: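 Morphology read by light microscopy serves as a background control for the multiplexed 3C assay in human umbilical vein endothelial cells, taken 24 h after dosing, with DMSO as the negative control and bidirectional curve fitting.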

Read-out in assay [14]: Pselectin, SELP (gene 6403)
Kind of assay: BSK_4H_Pselectin: BioMAP Diversity Plus: 4H Assay for Pselectin Biomarker Activity (AID 2283026). Particulars: primary human endothelial cells (HUVEC); actives raise or lower the signal. Put shortly:
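Endothelial primary cells (human umbilical vein) are dosed, incubated 24 h, and assayed for surface P-selectin by ELISA; responses in either direction are fitted relative to the DMSO negative control.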

Assay [15] in a line: BSK_4H_SRB: Viability Assessment in the BioMAP Diversity Plus: 4H Assay (AID 2283027).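 Also: cells exposed to compound for 24 h before staining; curves fitted both ways versus DMSO so AC50 may be loss or gain.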 Particulars: primary human endothelial cells (HUVEC). Put shortly:
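Cytotoxicity read-out in primary human endothelial cells: after 24 h compound exposure, cells were TCA-fixed (10%), stained with 0.1% SRB and absorbance taken at 560 nm. Values fitted in both directions relative to DMSO.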

Assay [16] can be described thus: BSK_BE3C_SRB: Viability Assessment in the BioMAP Diversity Plus: BE3C Assay (AID 2283028).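 As to AC50: fitted both ways so AC50 may mark signal gain or loss versus DMSO.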 Particulars: primary human bronchial epithelial cells. Put shortly:
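Cells (human bronchial epithelial, primary) are treated with chemicals, and after 24 h the parallel cultures are fixed in 10% TCA. These are then stained with 0.1% SRB and read at 560 nm. Gain or loss of signal is fitted relative to DMSO.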

Read-out in assay [17]: Thrombomodulin, THBD (gene 7056)
As to the kind of experiment: BSK_3C_Thrombomodulin: BioMAP Diversity Plus: 3C Assay for Thrombomodulin Biomarker Activity (AID 2283029). The note with it: primary human endothelial cells (HUVEC); actives raise or lower the signal. Put shortly: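 Endothelial cells from umbilical vein are dosed with test chemical and incubated 24 h. Thrombomodulin is then quantified by ELISA, with DMSO serving as negative control and activity baseline.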

Read-out in assay [18]: Urokinase-type plasminogen activator receptor (uPAR), PLAUR (gene 5329)
As to the kind of experiment: BSK_4H_uPAR: BioMAP Diversity Plus: 4H Assay for Urokinase-type plasminogen activator receptor (uPAR) Biomarker Activity (AID 2283030). The note with it: primary human endothelial cells (HUVEC); actives raise or lower the signal. An outline of the steps: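 Cell-surface uPAR ELISA signal, measured 24 h after dosing human umbilical vein endothelial cells, was analyzed with bidirectional fitting relative to DMSO. Parallel SRB staining of total protein tracked overt cytotoxicity.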

Read-out in assay [19]: Vascular endothelial growth factor receptor 2 (Homo sapiens) (UniProt P35968)
As to the kind of experiment: BSK_4H_VEGFRII: BioMAP Diversity Plus: 4H Assay for Vascular endothelial growth factor receptor 2 (VEGFR2) Biomarker Activity (AID 2283031).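 As to AC50: cell-surface VEGFR2 protein level quantified by ELISA.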 Particulars: primary human endothelial cells (HUVEC); actives raise or lower the signal. Put shortly: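 ELISA read-out of VEGFRII in primary human umbilical vein endothelium, taken 24 h after chemical treatment. Responses are expressed relative to DMSO, with bidirectional fitting.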

Assay [20] has as its target human Retinoid X Receptor beta (RXRb), RXRB (gene 6257) (UniProt P28702). Kind of assay: ATG_RXRb_TRANS: Attagene TRANS-FACTORIAL HepG2 Assay for human Retinoid X Receptor beta (RXRb) (AID 2283013; active = hit-call score of the fitted dose curve at least 0.9, where 1 is the maximum). Put shortly:
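Chimeric receptor-Gal4 activity was assessed in transiently transfected human HepG2 cells after 24 h exposure. Transcripts from GAL4-UAS reporters were quantified by fluorescent RT-PCR and capillary electrophoresis, with DMSO as negative control and baseline.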

Structures are written as SMILES. Records with an inconclusive call do not appear. Activity calls are given as the source filed them. The calls were made as follows, unless noted: active = hit-call score of the fitted dose curve at least 0.9, where 1 is the maximum; inactive = score below 0.9.

Consider 6 molecules from PubChem BioAssay (EPA / NIEHS).

As usually defined, the AC50 is the concentration at which the activity in the assay is half-maximal.

human Vitamin D Receptor (VDR), VDR (gene 7421), sequence (P11473 whole entry, looked up, the tested form may be a part): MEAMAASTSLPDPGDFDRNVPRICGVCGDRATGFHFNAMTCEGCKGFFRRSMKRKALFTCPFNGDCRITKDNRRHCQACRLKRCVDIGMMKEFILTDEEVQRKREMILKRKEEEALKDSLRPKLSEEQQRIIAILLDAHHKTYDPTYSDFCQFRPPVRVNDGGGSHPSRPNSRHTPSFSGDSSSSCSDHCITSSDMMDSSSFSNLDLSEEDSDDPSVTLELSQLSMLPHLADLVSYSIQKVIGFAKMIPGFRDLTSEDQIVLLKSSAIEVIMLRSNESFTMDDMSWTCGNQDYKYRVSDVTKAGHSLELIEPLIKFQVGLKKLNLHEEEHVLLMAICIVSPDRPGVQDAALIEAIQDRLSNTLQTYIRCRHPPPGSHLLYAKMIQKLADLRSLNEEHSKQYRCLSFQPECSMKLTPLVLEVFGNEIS
human Retinoid X Receptor beta (RXRb), RXRB (gene 6257), sequence (P28702 whole entry, looked up, the tested form may be a part): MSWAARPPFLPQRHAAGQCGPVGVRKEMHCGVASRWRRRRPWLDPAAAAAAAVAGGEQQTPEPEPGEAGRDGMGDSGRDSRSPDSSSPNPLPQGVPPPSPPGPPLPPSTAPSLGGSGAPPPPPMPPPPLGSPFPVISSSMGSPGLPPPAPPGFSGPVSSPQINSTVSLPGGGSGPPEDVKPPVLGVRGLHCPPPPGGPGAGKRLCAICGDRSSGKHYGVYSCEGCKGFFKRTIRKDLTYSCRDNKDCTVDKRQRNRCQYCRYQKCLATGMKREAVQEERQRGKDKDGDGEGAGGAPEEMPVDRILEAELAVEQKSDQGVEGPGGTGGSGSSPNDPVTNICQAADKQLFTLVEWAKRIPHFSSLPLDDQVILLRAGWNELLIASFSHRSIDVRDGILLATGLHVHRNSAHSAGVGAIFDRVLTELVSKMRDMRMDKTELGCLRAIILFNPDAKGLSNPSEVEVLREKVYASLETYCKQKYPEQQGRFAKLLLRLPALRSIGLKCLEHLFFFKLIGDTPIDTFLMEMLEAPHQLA
E-selectin (Homo sapiens), sequence (P16581 whole entry, looked up): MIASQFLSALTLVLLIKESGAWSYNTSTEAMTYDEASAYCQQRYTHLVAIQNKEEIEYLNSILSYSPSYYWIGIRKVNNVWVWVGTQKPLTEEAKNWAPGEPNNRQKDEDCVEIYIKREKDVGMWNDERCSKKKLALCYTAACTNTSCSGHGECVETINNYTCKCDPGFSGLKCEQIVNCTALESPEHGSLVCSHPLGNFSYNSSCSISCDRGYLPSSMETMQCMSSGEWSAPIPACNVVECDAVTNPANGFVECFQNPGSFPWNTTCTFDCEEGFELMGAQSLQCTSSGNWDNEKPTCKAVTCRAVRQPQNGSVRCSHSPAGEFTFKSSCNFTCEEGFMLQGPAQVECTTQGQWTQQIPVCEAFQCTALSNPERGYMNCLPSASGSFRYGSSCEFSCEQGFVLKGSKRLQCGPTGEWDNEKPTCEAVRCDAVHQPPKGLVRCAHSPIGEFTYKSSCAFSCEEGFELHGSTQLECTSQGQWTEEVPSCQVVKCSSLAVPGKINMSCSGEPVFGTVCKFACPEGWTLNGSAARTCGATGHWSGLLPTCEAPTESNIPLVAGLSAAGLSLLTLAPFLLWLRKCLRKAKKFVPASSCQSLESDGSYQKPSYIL
Retinoic acid receptor RXR-alpha (Homo sapiens), sequence (P19793 whole entry, looked up, the tested form may be a part): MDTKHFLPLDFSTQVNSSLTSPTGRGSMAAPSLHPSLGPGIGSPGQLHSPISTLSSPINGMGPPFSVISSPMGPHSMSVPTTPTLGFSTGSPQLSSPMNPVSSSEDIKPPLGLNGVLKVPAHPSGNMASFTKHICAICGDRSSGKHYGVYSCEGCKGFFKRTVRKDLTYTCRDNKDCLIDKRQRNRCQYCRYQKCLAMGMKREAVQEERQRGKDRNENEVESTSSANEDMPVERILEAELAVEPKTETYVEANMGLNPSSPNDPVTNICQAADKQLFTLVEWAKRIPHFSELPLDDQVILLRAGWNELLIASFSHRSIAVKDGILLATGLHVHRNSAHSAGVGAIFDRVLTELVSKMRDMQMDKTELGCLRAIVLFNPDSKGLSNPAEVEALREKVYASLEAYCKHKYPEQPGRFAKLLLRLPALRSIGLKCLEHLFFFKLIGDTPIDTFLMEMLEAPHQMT
human Thyroid Receptor alpha (THRa1), THRA (gene 7067), sequence (P10827 whole entry, looked up, the tested form may be a part): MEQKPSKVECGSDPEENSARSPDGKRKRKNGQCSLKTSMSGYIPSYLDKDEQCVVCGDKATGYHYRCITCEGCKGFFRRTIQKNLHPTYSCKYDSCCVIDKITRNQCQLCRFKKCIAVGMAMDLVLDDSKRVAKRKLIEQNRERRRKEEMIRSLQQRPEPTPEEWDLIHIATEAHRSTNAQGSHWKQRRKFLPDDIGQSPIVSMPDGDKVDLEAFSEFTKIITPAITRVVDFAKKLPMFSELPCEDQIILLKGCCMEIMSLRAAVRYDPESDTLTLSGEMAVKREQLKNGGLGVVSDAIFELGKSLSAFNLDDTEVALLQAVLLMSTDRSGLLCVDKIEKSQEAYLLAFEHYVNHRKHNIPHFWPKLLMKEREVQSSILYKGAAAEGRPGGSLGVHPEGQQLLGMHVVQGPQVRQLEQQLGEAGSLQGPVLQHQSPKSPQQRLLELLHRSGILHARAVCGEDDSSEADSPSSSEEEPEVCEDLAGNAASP

With `CCCC(C)C(O)CC` (stereo not drawn), the result in assay [1] and in [2] was inactive.
For `CCCCN(CCCC)C(=O)N(CCCC)CCCC`, the result in [1], in assay [3], in assay [2] and in assay [17] was inactive. The AC50 was 6.65 µM (active) in assay [4]; 8.05 µM (active) in assay [5]; 8.46 µM (active) in assay [6]; 6.41 µM (active) in [7]; 6.8 µM (active) in assay [8]; 4.98 µM (active) in assay [9]. Moreover, the AC50 in assay [10] was 12.5 µM (active); in assay [11] it was 7.99 µM (active); in assay [12], 20 µM (active); in assay [13], 2.98 µM (active); in assay [14] it was 12.2 µM (active); in [15], 8.59 µM (active). The AC50 in [16] is 7.45 µM (active); in assay [18], 7.82 µM (active); in assay [19] it was 23.7 µM (active).
In the case of `CN(C)C(=S)SC(=S)N(C)C`, the AC50 was 19.9 µM (active) in [4]; 30.9 µM (active) in [5]; 31.4 µM (active) in [6]; 29.5 µM (active) in assay [7]; 31.2 µM (active) in assay [8]; 3.95 µM (active) in assay [9]. The AC50 in [11] is 19.9 µM (active); in assay [13] it was 39.2 µM (active); in assay [15] it was 19.9 µM (active). Further, the outcome in assay [10], in [12], in [14], in assay [16], in assay [17] and in assay [18] was inactive. The outcome in assay [19] was inactive.
Regarding `CS(=O)(=O)c1ccc(Cl)cc1`, the molecule was called inactive in [20] and in assay [2].
On to `Brc1ccc(Br)c(Br)c1`, for which, in assay [20], the AC50 is 137 µM (active). Moreover, in assay [2], the call was inactive.
Turning to `C=COCCOCCOC=C`, the molecule was classed as inactive in assay [20] and in assay [2].
